Here are results for 73 compounds from paper PMC4552634, “A New Set of Chemical Starting Points with Plasmodium falciparum Transmission-Blocking Potential for Antimalarial Drug Discovery” (PLoS ONE, 2015).

The campaign covered roughly 13,000 compounds. About 3,200 (25%) showed an effect of 50% or more. The list shows a part of the results.

The test system of the assay is P. falciparum stage V gametocytes. Also on record: BacTiter-Glo ATP luminescence viability of purified stage V gametocytes in 384-well plates, per cent inhibition versus DMSO. The following applies: 48 h, 5 µM; inhibitor.
On to `CCC(CC)CN1C(=O)C(c2ccccc2)(c2ccccc2)N=C1N` [TCMDC-136491], for which the % Inhibition (in general, the change of the read-out against control, counted positive when it falls) was determined as 13.18%.
As for `CCOC(=O)c1ccc(CC(C)NCC(O)c2cccc(C(F)(F)F)c2)cc1` (stereo not drawn) [TCMDC-131491], the figure is 8.983%; as for `O=C1CCCN1CCCNCc1ccc(-c2cccc(-c3nc4ccc(F)cc4[nH]3)c2)cc1` [TCMDC-132750], -14.96%.
As for `CN1CCCN(Cc2cccc(-c3cccc(NC(=O)c4cccc(C#N)c4)c3)c2)CC1` [TCMDC-132661], the figure is 20.56%.
As for `COc1cc(NC(=O)C(c2ccc(Cl)cc2)C(C)C)cc(OC)c1OC` (stereo not shown) [TCMDC-125118], the figure is 82.24%; as for `Cc1cc(N[C@@H](CC(C)C)C(=O)NCCc2ccccc2)nc(NCC2CCCCC2)n1` [TCMDC-134920], -75.82%.
As to `O=C(Nc1cccc(-c2ccc(-c3nc4ccc(F)cc4[nH]3)cc2)c1)Nc1ccc(Cl)c(Cl)c1` [TCMDC-133280], the “% Inhibition” value is recorded as -66.79%.
As for `CCCCCCn1c(Sc2ccc(C#N)c([N+](=O)[O-])c2)nnc1-c1ccc(OC)cc1` [TCMDC-135604], the figure is 12.04%; as for `CC1(CCc2ccccc2)N=C(N)N(Cc2ccccc2)C(=O)C1c1ccc(Cl)c(Cl)c1` (stereo not shown) [TCMDC-136509], 88.15%.
Take `CC(C)(C)c1ccc(CN2CCC(NC(=O)c3ccc(-c4cccc(C(F)(F)F)c4)s3)CC2)cc1` [TCMDC-134348]: the “% Inhibition” value amounted to -9.273%.
As for `Cc1nnc2c(NC(=O)NC(C)C)cc3cc(-c4ccc(CN5CCCCC5)cc4)ccc3n12` [TCMDC-136738], the figure is 50.46%.
As for `Cc1nc(-c2nc(N3CCOCC3)ncc2-c2ccsc2)sc1C` [TCMDC-125356], the figure is 0.6256%; as for `O=C(NC1CCC(CN2CCC(c3c[nH]c4ccccc34)CC2)CC1)c1cc(-c2ccc(F)cc2F)ccc1O` (stereo not drawn) [TCMDC-139894], -31.8%.
As for `O=C(NC1CC1)C1CCN(Cc2cc3ccccc3n2Cc2ccc(Cl)cc2)CC1` [TCMDC-125065], the figure is 41.24%; as for `CC1(C)[C@H]2CC[C@@H](CNc3nc(NCC(=O)Nc4ccc5ccccc5c4)nc(N4CCC(N5CCCC5)CC4)n3)[C@@H]1C2` [TCMDC-139977], 10.19%; as for `CN1CCN(Cc2cc3cc(NC(=O)/C=C/c4ccc(Cl)cc4)ccc3s2)CC1` [TCMDC-135631], -73.77%.
For `OC(CNc1ccnc(Nc2cccc(OCCCN3CCOCC3)c2)n1)c1ccccc1` (stereo not shown) [TCMDC-136465], the “% Inhibition” value was 23.11%.
On to `CCN(CC)CCCNc1ncc2c(-c3ccc(NC(=O)Nc4cc(C(F)(F)F)ccc4F)cc3)nn(C)c2n1` [TCMDC-141583], for which the “% Inhibition” value was 96.86%.
As for `COc1cc(-c2nc(C(C)(C)CN)[nH]c2-c2ccncc2)ccc1Br` [TCMDC-140674], the figure is -82.82%; as for `O=C(Nc1cc(Cl)ccc1O)c1ccc(Oc2ccc(C(=O)Nc3cc(Cl)ccc3O)cc2)cc1` [TCMDC-124084], -31.23%; as for `COc1ccc(NC(=O)[C@H](Cc2ccccc2)Nc2cc(C)nc(NCCc3ccc(F)cc3)n2)cc1` [TCMDC-134786], 103.7%.
As for `Cc1ccc(C(=O)Nc2ccc(F)cc2)cc1-c1nc(NC2CC(C)(C)NC(C)(C)C2)nc2c1ccc(=O)n2-c1c(F)cccc1F` [TCMDC-135391], the figure is 95.1%; as for `O=C(O)CNCC(O)c1ccccc1` (stereo not shown) [TCMDC-131775], 4.722%.
As for `O=C(Cn1c(CCc2cccc(F)c2F)nc(=O)c2ccccc21)N(Cc1ccc(-c2ccc(C(F)(F)F)cc2)cc1)C1CCN(C2CCSCC2)CC1` [TCMDC-136609], the figure is 103.4%; as for `CCCCN(C(=O)c1ccccc1C)c1nnc(-c2ccccc2C)s1` [TCMDC-124385], 52.67%.
For the compound `CN(C)Cc1ccc2cc(NC(=O)c3ccc(-c4ccc(Cl)cc4)cc3)ccc2c1` [TCMDC-134694], the “% Inhibition” value is listed as 77.36%.
As for `Cc1ccc2sc(N3CCN(C(=O)c4ccc([N+](=O)[O-])o4)CC3)nc2c1C` [TCMDC-124314], the figure is 93.58%.
As for `COc1ccc2cc(C(c3nnnn3CC3CCCO3)N3CCc4ccccc43)c(=O)[nH]c2c1` (stereo not shown) [TCMDC-123534], the figure is 43.68%; as for `O=c1cc(NCCC2CC=CCN2Cc2ccc(Cl)c(Cl)c2)[nH]c2ccccc12` (stereo not shown) [TCMDC-139445], 3.776%; as for `O=C(C=Cc1ccc(Cl)c(Cl)c1)NCCCCCN1CCCC(CCCNS(=O)(=O)c2cccc(C(F)(F)F)c2)C1` (stereo not drawn) [TCMDC-139593], 101.3%.
As to `CC(=O)Oc1c(C2CCN(CCCCNC(=O)c3ccc(NC(=O)c4ccc(Cl)cc4)cc3)CC2)ccc2c1CCCC2` [TCMDC-138649], the “% Inhibition” value is 92.78%.
As for `Cc1nnc(NC(=O)c2cn(-c3ccccc3)nc2-c2ccccc2C)o1` [TCMDC-125040], the figure is 22.18%.
As for `Cc1nc(Nc2ccncc2)cc(-c2ccncc2)n1` [TCMDC-124589], the figure is -12.99%; as for `COc1ccc(CCNCCCCCCNCCc2cccc([N+](=O)[O-])c2)cc1OC` [TCMDC-131262], 82.84%.
As for `CCCCCCc1ncc(-c2cc3cc(O)c(-c4ccccc4)cc3oc2=O)s1` [TCMDC-124096], the figure is -4.644%; as for `OC(CN1CCN(c2cccc(Cl)c2)CC1)C(c1ccccc1)c1ccccc1` (stereo not shown) [TCMDC-123456], 0.2376%.
`CC(C)CCn1c(Sc2ccc([N+](=O)[O-])cc2C(F)(F)F)nnc1-c1ccccc1Cl` [TCMDC-135484]: the “% Inhibition” value is given as 10.18%.
As for `COCCNCc1ccc(-c2cccc(CNC3CCN(Cc4ccccc4)CC3)c2)cc1` [TCMDC-140482], the figure is 107.8%; as for `N#Cc1ccc2c(c1)CCN(CCC1CCC(NC(=O)/C=C/c3cccc4cc[nH]c34)CC1)CC2` (stereo not drawn) [TCMDC-139671], -14.99%.
As to `O=C(Nc1ccc(-c2ccccc2)cc1)Nc1cccc(Cn2cnc(N3CCCNCC3)cc2=O)c1` [TCMDC-133363], the “% Inhibition” value is listed as -19.33%.
As for `COc1ccc2ncc(F)c(CCN3CC[C@H](NC(=O)c4ccc5c(n4)NC(=O)CS5)[C@H](O)C3)c2n1` [TCMDC-135907], the figure is -25.82%.
`CN(C)CCCNCc1ccc(-c2ccc(F)c(Cl)c2)o1` [TCMDC-125238]: the “% Inhibition” value was 41.34%.
As for `COc1cc2ncnc(Nc3ccc(OCc4ccccc4)c(OCc4ccccc4)c3)c2cc1OC` [TCMDC-131922], the figure is -20.12%; as for `COc1c(C)cc(I)cc1CNCCCNc1cc(=O)c2ccccc2[nH]1` [TCMDC-140056], -89.66%.
In the case of `COc1ccc2ncc(F)c([C@@H](O)CN3CCC(NCc4ccc5c(c4)NCCS5)CC3)c2n1` [TCMDC-135765], the “% Inhibition” value is 82.34%.
As for `C[C@H](Cc1ccc(OCCCCCCOc2ccccc2)cc1)NC[C@@H](O)c1cc(Br)no1` [TCMDC-131567], the figure is 65.38%; as for `CC(C)Nc1cc(C(=O)N[C@@H](Cc2ccccc2)[C@H](O)CNC(C)(C)c2cccc(C(F)(F)F)c2)cc(N2CCCCS2(=O)=O)c1` [TCMDC-135204], 0.5792%; as for `COc1cc2nc(N3CCC(c4ccccc4)CC3)nc(NCc3ccc(=O)[nH]c3)c2cc1OC` [TCMDC-136497], -1.844%.
With `O=C(Nc1cccc(Cl)c1Cl)N[C@H]1CCN(CCCCCNC(=O)C2CC2c2ccc(Cl)c(Cl)c2)C1` (stereo partly drawn) [TCMDC-136267], the “% Inhibition” value is given as -46.93%.
As for `O=c1cc(NCCCNCc2ccc(C(F)(F)F)s2)[nH]c2ccccc12` [TCMDC-140767], the figure is -70.92%.
As for `FC(F)(F)c1cccc(CNC2CCN(CC3CCCCC3)CC2)c1` [TCMDC-141660], the figure is -52.78%; as for `COc1ccc(-c2cnc3ccc(NCc4ccc(F)cc4)nn23)cc1OC` [TCMDC-136675], 53.19%.
As for `COc1cccc(Nc2nc(C)cc(NC3CCCC3)n2)c1` [TCMDC-133464], the figure is 31.06%; as for `CC(C)CCn1c(Sc2ccc(C#N)c([N+](=O)[O-])c2)nnc1-c1ccc(N(C)C)cc1` [TCMDC-135617], 45.75%; as for `Cc1ccc(NC(=O)NC2CCN(CCC(NC(=O)Cc3ccccc3)c3ccc(Cl)c(Cl)c3)CC2)cc1` (stereo not drawn) [TCMDC-141708], -50.52%.
In the case of `COc1ccnc(NCCCNCc2cn(S(=O)(=O)c3ccccc3)c3ccccc23)c1` [TCMDC-140380], the “% Inhibition” value was 99.09%.
Regarding `NCC1CCCN1Cc1ccc(-c2ccc(-c3nc4ccccc4[nH]3)s2)cc1` (stereo not shown) [TCMDC-132988], the “% Inhibition” value is reported as 37.26%.
Consider `CC(CN(C)C)C(=O)Nc1ccc(-c2cccc(-c3nc4ccccc4[nH]3)c2)cc1` (stereo not shown) [TCMDC-137099], for which the “% Inhibition” value came to -5.672%.
On to `CC(C)N1CCN(C(=O)c2ccc(CNCCCN3CCN(c4cccc(Cl)c4Cl)CC3)o2)CC1` [TCMDC-136521], for which the “% Inhibition” value is -13.79%.
As for `COc1cc2nccc(Nc3cccc(Oc4ccccc4)c3)c2cc1OC.Cl` [TCMDC-137216], the figure is 29.43%.
As for `CC(=O)Nc1ccc(S(=O)(=O)Nc2ccc(Nc3nc(C)cc(N(C)C)n3)cc2)cc1` [TCMDC-124951], the figure is -47.31%; as for `COc1cc(NC(=O)/C=C/c2cc(F)cc(F)c2F)cc(OCCN2CCN(CCN3CCOCC3)CC2)c1` [TCMDC-140930], -13.83%; as for `FC(F)(F)c1cccc(CNCC2CCN(Cc3ccc4c(c3)OCO4)CC2)c1` [TCMDC-141673], 2.788%.
Consider `Cc1cc(-c2ccc3c(c2)CC[C@@H](N[C@@H](C)c2ccccc2)C3)cnc1N` [TCMDC-138130], for which the “% Inhibition” value is listed as 26.54%.
As for `COc1cccc(CN2CCCN(Cc3cccc(NC(=O)c4ccc(-c5ccccc5)cc4)c3)CC2)c1` [TCMDC-141847], the figure is -61.09%.
As for `COc1ccc2nc(-c3ccc(C(=O)NCCCN4CCN(c5cc(Cl)ccc5OC)CC4)cc3)[nH]c2c1` [TCMDC-140024], the figure is -1.879%; as for `CNc1cc(-c2ccc3ccnc(N)c3c2)nc(N)n1.O=CO` [TCMDC-136539], 29.83%.
As for `NCCCNc1nc(Nc2cccc(C(N)=O)c2)c2c(=O)[nH]ccc2n1` [TCMDC-135053], the figure is 0.6256%; as for `CC(C)(C)c1cc(C(=O)N2CCN(c3nccnc3C#N)CC2)n(Cc2ccccc2)n1` [TCMDC-134141], -3.89%.
Consider `CCn1c(-c2nonc2N)nc2cnc(Oc3cccc(NC(=O)c4ccc(OCCN5CCCC5)cc4)c3)cc21` [TCMDC-135776], for which the “% Inhibition” value is given as 8.365%.
Regarding `COc1ccc2nccc([C@@H](O)CN3CCC(NC(=O)c4cc5c(F)cc(F)cc5[nH]4)CC3)c2c1` [TCMDC-140781], the “% Inhibition” value came to -8.295%.
`COc1ccc(NS(=O)(=O)c2cc(NC(=O)Cn3ccccc3=O)ccc2N2CCCCC2)cc1` [TCMDC-124874]: the “% Inhibition” value was 16.03%.
As for `CCC(C)NS(=O)(=O)c1ccc2nc(Nc3ccc(C)cc3)n(C3CCCCC3)c2c1` (stereo not drawn) [TCMDC-136232], the figure is -89.75%.
